This is part of a sample that, as a whole, favours compounds with a hit. Of some 83,000 tested, about 20% had one in any assay.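 Step 1: grow cells in 96-well plates. Step 2: add test compound at a single concentration. Step 3: incubate 48 h. Step 4: record percent growth.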 Activity calls are given as the source filed them. How the source made its calls: active means growth percent below 10; inactive means the rest.
Legend:
Assay in all cases: NCI-60 one-dose screen, 48 h (100 = growth as untreated, 0 = no growth, -100 = all killed)
Settings in all cases: 10 µM unless noted
[1] = tested on: SR leukemia
[2] = tested on: OVCAR-8 ovarian
[3] = tested on: OVCAR-5 ovarian
[4] = tested on: OVCAR-4 ovarian
[5] = tested on: SK-OV-3 ovarian
[6] = tested on: IGROV1 ovarian
[7] = tested on: OVCAR-3 ovarian
[8] = tested on: HS 578T breast
[9] = tested on: NCI/ADR-RES ovarian
[10] = tested on: T-47D breast
[11] = tested on: BT-549 breast
[12] = tested on: SW-620 colon
[13] = tested on: MCF7 breast
[14] = tested on: HCT-116 colon
[15] = tested on: HCC-2998 colon
[16] = tested on: KM12 colon
[17] = tested on: MDA-MB-435 melanoma

Measured: growth

Cc1ccc(-c2cnc3sc(C(=O)NCCc4ccccc4)c(C)n23)cc1
inactive: [1] 110% | [2] 96.9% | [3] 98.5% | [4] 67% | [5] 84.6% | [6] 80.5% | [7] 79.4% | [8] 86.4% | [9] 104% | [10] 70% | [11] 79.5% | [12] 91.9% | [13] 83.2% | [14] 95.6% | [15] 96.9% | [16] 96%

COc1ccc(C2C(C#N)=C(N)Oc3c2sc2c(C)cccc32)cc1 (stereo not drawn)
inactive: [1] 15.4% | [2] 22.6% | [3] 23.5% | [4] 50.1% | [5] 67.4% | [6] 23.3% | [8] 18.6% | [10] 46.9% | [11] 25.1% | [12] 26% | [13] 10.8% | [14] 13.2% | [15] 11% | [16] 11.7%
active: [7] 4.88% | [9] 4.33%

COc1ccc(-c2cc(-c3ccc(Cl)cc3)c(C#N)c(=O)n2CCCCCC(=O)Nc2ccccc2N)cc1
active: [1] -1.58%
inactive: [2] 29.8% | [3] 52.2% | [4] 54.7% | [5] 63.6% | [6] 37.6% | [7] 58.3% | [8] 70% | [9] 33.3% | [10] 18.6% | [11] 58.4% | [12] 42.4% | [13] 31% | [14] 22.5% | [15] 82.8% | [16] 40.4%

CCOC(=O)c1cn2ncnc(Oc3ccc(NC(=O)NCCN4CCOCC4)c(Cl)c3)c2c1C
inactive: [1] 105% | [2] 101% | [3] 96.4% | [4] 96.3% | [5] 92.2% | [6] 101% | [7] 105% | [8] 91.4% | [9] 101% | [10] 80.6% | [17] 97.3% | [12] 94.1% | [13] 88.5% | [14] 94.7% | [15] 110% | [16] 103%

Cc1ccc(-c2nc(N3CCN(CC(=O)Nc4ccc(Cl)c(C(F)(F)F)c4)CC3)c3ccccc3n2)cc1
inactive: [1] 87.2% | [2] 88.9% | [3] 89.9% | [4] 102% | [5] 84.7% | [6] 99.8% | [7] 102% | [8] 97.2% | [9] 86.5% | [10] 74.7% | [17] 94.6% | [12] 91.7% | [13] 74.7% | [14] 79.2% | [15] 112% | [16] 94.2%

COc1ccc(C2C(N)=NNC2c2cccc(O)c2)cc1 (stereo not drawn)
inactive: [1] 81.2% | [2] 93.8% | [3] 107% | [4] 108% | [5] 98.9% | [6] 90.6% | [7] 106% | [8] 110% | [9] 99.1% | [10] 101% | [17] 100% | [12] 109% | [13] 96.6% | [14] 104% | [15] 122% | [16] 92.8%

Cc1ccccc1C(=O)NN
inactive: [1] 86.2% | [2] 109% | [3] 121% | [4] 117% | [5] 98.8% | [6] 85.8% | [7] 126% | [8] 106% | [10] 102% | [11] 106% | [17] 111% | [12] 113% | [13] 102% | [14] 108% | [15] 95.4% | [16] 112%

CC(C)OC(=O)Nc1ccc(-c2nc(-c3cccc(OCCN4CCOCC4)c3)c(-c3ccnc(Br)c3)[nH]2)cc1
active: [1] -14.6% | [8] -33% | [13] -9.12%
inactive: [2] 38.9% | [3] 55.6% | [4] 54% | [5] 12.2% | [6] 45.7% | [7] 45.1% | [9] 57.1% | [10] 31.2% | [11] 42.1% | [12] 19.9% | [14] 22.3% | [15] 29.4% | [16] 10.4%
